A short description of test [1]: Quantitative High-Throughput drug screen in 47 multiple myeloma cell lines against the NCATS MIPE library collection: UTMC2_PLB cell viability assay (AID 1919868). Note: nearly all actives have a fitted effect of over 55% in size. Particulars: CellTiter-Glo ATP luminescence, 48 h; viability (% of DMSO control): at 45.8 µM (top of the series). In a few lines: (§1)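 ATP-based luminescence (CellTiter-Glo, 5 min RT incubation) quantified surviving cells following two days' treatment with MIPE 4.0 agents at 37 °C, 5% CO2.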

Test [2] can be described thus: Quantitative High-Throughput drug screen in 47 multiple myeloma cell lines against the NCATS MIPE library collection: RPMI8226_ATCC cell viability assay (AID 1919871). Note: nearly all actives have a fitted effect of over 30% in size. In a few lines: as §1
A short description of test [3]: Quantitative High-Throughput drug screen in 47 multiple myeloma cell lines against the NCATS MIPE library collection: KMS11_JCRBsus cell viability assay (AID 1919873). Note: nearly all actives have a fitted effect of over 50% in size. In a few lines: as §1
Test [4] in a line: Quantitative High-Throughput drug screen in 47 multiple myeloma cell lines against the NCATS MIPE library collection: KMS28BM_JCRB cell viability assay (AID 1919874). Note: nearly all actives have a fitted effect of over 35% in size. In a few lines:
as §1

The nature of test [5]: Quantitative High-Throughput drug screen in 47 multiple myeloma cell lines against the NCATS MIPE library collection: PE2_PLB cell viability assay (AID 1919869). Note: nearly all actives have a fitted effect of over 35% in size. In a few lines: as §1
Test [6] is described as follows: Quantitative High-Throughput drug screen in 47 multiple myeloma cell lines against the NCATS MIPE library collection: PCM6_Riken cell viability assay (AID 1919870). Note: nearly all actives have a fitted effect of over 30% in size. The method in brief: as §1
Test [7] in a line: Quantitative High-Throughput drug screen in 47 multiple myeloma cell lines against the NCATS MIPE library collection: OPM2_DSMZ cell viability assay (AID 1919872). Note: nearly all actives have a fitted effect of over 30% in size. In a few lines:
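Relative luminescence from CellTiter-Glo served as the viability signal, referenced to DMSO-treated (100%) and cell-free medium (0%) controls. Treatment lasted 48 hours at 37C with 500 cells per well.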

The structures appear in SMILES notation. Results filed as inconclusive are left out. The source made the active and inactive calls. Calls come from the whole dose curve; as a rule, active = well fitted cell-killing curve with a large enough effect; inconclusive = small, poorly fitted or top-dose-only effect, or effect the other way; inactive = no such curve, though single readings can be large or run the other way.
Potency is the fitted concentration of half-maximal effect.

`CCC[C@H](N[C@@H](C)C(=O)N1[C@@H]2CCCC[C@H]2C[C@H]1C(=O)O)C(=O)OCC`: the Potency in test [1] is 1.32 µM (active); in test [2], 9.35 µM (active). Further, the Potency result in test [3] and in test [4] was “inactive” in each case.
Turning to `O=[N+]([O-])c1ccc(Nc2ccccc2-c2ccccc2)c2nonc12`, in test [5], the Potency is 20.9 µM (active).
For `CO[C@@H]1C(N(C)C(=O)c2ccccc2)C[C@H]2O[C@]1(C)n1c3ccccc3c3c4c(c5c6ccccc6n2c5c31)C(=O)NC4=O` (stereo partly specified), the Potency in test [1] is 2.64 µM (active); in test [5], 3.72 µM (active); in test [2], 5.26 µM (active); in test [3] it was 2.35 µM (active).
In the case of `CO[C@H]1/C=C\O[C@@]2(C)Oc3c(C)c(O)c4c(O)c(c(C=NN5CCN(C6CCCC6)CC5)c(O)c4c3C2=O)NC(=O)C(C)=CC=C[C@H](C)[C@H](O)[C@@H](C)[C@@H](O)[C@@H](C)[C@H](OC(C)=O)[C@H]1C`, the Potency in test [1] was 0.059 µM (active); in test [5] it was 0.118 µM (active); in test [6], 0.118 µM (active); in test [2] it was 1.18 µM (active); in test [7], 14.8 µM (active).
With `CC(C)=CCCC(C)=CCCC(C)=CCCC(C)=CCCC(C)=CCCC(C)=CCCC(C)=CCCC(C)=CCCC(C)=CCO`, the Potency entry in test [1], in test [6], in test [2], in test [7], in test [3] and in test [4] was “inactive” in each case.
Turning to `CN(C)CCOc1cc(-c2cn[nH]c2)ccc1NC(=O)C1COc2ccccc2O1` (stereo unspecified), the Potency in test [1] was 6.62 µM (active); in test [6], 4.69 µM (active); in test [4] it was 5.9 µM (active). Besides, in test [2], the Potency result is “inactive”.
As for `O=C1CN2Cc3c(ccc(Cl)c3Cl)N=C2N1`, the Potency entry in test [1] was “inactive”. The Potency is 20.9 µM (active) in test [5] and 18.7 µM (active) in test [2].
With `CC(O)=C(C#N)C(=O)Nc1ccc(C(F)(F)F)cc1`, the Potency was 33.2 µM (active) in test [1], 8.33 µM (active) in test [5], 20.9 µM (active) in test [6] and 6.62 µM (active) in test [2]. Also, in test [7], the Potency entry was “inactive”.
`OC[C@H]1O[C@@H](O[C@H]2[C@@H](O)[C@@](O)(CO)O[C@@H]2CO)[C@H](O)[C@@H](O)[C@@H]1O`: the Potency entry in test [1], in test [2], in test [7] and in test [3] was “inactive” in each case.
Turning to `O=C(O)CCC=CCC[C@@H]1[C@H](N2CCCCC2)[C@@H](O)C[C@@H]1OCc1ccc(-c2ccccc2)cc1`, the Potency result in test [1], in test [5], in test [2], in test [7] and in test [3] was “inactive” throughout.
Turning to `COc1cc([C@@H]2c3cc4c(cc3[C@@H](O[C@@H]3O[C@@H]5CO[C@@H](C)O[C@@H]5[C@H](O)[C@@H]3O)[C@H]3COC(=O)[C@H]23)OCO4)cc(OC)c1O`, the figures for the Potency in test [1] and in test [5] were 0.418 µM (active) and 1.18 µM (active), respectively.
In the case of `COc1cc2nccc(Oc3ccc(NC(=O)Nc4ccc(F)cc4F)c(F)c3)c2cc1OC`, the Potency entry in test [1] and in test [6] was “inactive” throughout. Moreover, the values for the Potency in test [7], in test [3] and in test [4] were 4.69 µM (active), 2.09 µM (active) and 1.05 µM (active), respectively.
For `O=C1C(c2c(O)[nH]c3ccccc23)=Nc2ccccc21`, the Potency result in test [1], in test [7], in test [3] and in test [4] was “inactive” in each case.
For `C[C@@H](O[C@H]1OCCN(Cc2n[nH]c(=O)[nH]2)[C@@H]1c1ccc(F)cc1)c1cc(C(F)(F)F)cc(C(F)(F)F)c1`, the Potency in test [1] was 33.2 µM (active); in test [5], 20.9 µM (active); in test [6], 20.9 µM (active); in test [2], 23.5 µM (active).
With `CCN1C[C@H](C)n2c(c(O)c3c(=O)n(Cc4ccc(F)c(Cl)c4)nc(C(=O)NC)c32)C1=O`, the Potency result in test [1], in test [7] and in test [3] was “inactive” in each case. For the same compound, in test [4], the Potency is 13.2 µM (active).
Regarding `O=C(Nc1cccc2c(=O)cc(-c3nn[nH]n3)oc12)c1ccc(OCCCCc2ccccc2)cc1`, the values for the Potency in test [1] and in test [3] were 14.8 µM (active) and 23.5 µM (active), respectively. In addition, the Potency entry in test [7] was “inactive”.
For the compound `O=C1Nc2ccc(I)cc2C1=Cc1cc(Br)c(O)c(Br)c1`, the Potency in test [1] was 14.8 µM (active); in test [5], 14.8 µM (active); in test [3], 18.7 µM (active). For the same compound, the Potency result in test [2], in test [7] and in test [4] was “inactive” in each case.
Turning to `Cc1cc(NC(=O)Nc2ccc(N(C)C)cc2)c2cc(F)cc(F)c2n1`, the Potency entry in test [1], in test [5], in test [6] and in test [4] was “inactive” in each case.
Consider `CON(C)C(=O)N1N=C(c2cc(F)ccc2F)S[C@]1(CCCN)c1ccccc1`, for which the Potency entry in test [1] and in test [3] was “inactive” throughout.
In the case of `CC[C@H](C=C[C@@H](C)[C@H]1CC[C@H]2[C@@H]3CC=C4C[C@@H](O)CC[C@]4(C)[C@@H]3CC[C@]12C)C(C)C`, the Potency result in test [1], in test [2] and in test [7] was “inactive” in each case. The Potency in test [5] is 0.0575 µM (active); in test [6], 0.575 µM (active); in test [3], 5.12 µM (active).
As for `O=C1CCCC(=O)C1C(=O)c1ccc(C(F)(F)F)cc1[N+](=O)[O-]`, the Potency entry in test [5], in test [6], in test [3] and in test [4] was “inactive” in each case.
For `COc1ccc2ccc(=O)oc2c1CC=C(C)C`, the Potency entry in test [5] and in test [6] was “inactive” in each case.
As to `Cc1ccc2c(=O)c3cccc(CC(=O)O)c3oc2c1C`, the Potency was 20.9 µM (active) in test [5] and 23.5 µM (active) in test [6]. Besides, the Potency entry in test [2], in test [3] and in test [4] was “inactive” throughout.
On to `CCOc1ccccc1N=Nc1c(C)[nH]n(-c2nc(-c3ccccc3)cs2)c1=O`, for which the Potency result in test [5] and in test [7] was “inactive” in each case. In addition, in test [2], the Potency is 2.35 µM (active).
Regarding `CC1=C(C(=O)Nc2cc3cn[nH]c3cc2F)C(c2ccc(C(F)(F)F)cc2)CC(=O)N1` (stereo unspecified), the Potency result in test [5], in test [2], in test [7], in test [3] and in test [4] was “inactive” each time. Also, in test [6], the Potency is 10.5 µM (active).

The record behind these values is PubChem BioAssay (NCATS).
